# Source: ChEMBL document CHEMBL3988442, “University of Dundee, Small-Polar-MMV Screening Library” (2021)
# Hit rate of the full screen: of about 66,000 compounds, about 960 (1.5%) showed an effect of 50% or more. The entries come from a sample that favours strong results as a whole.
# Test system: Trypanosoma brucei
# Assay: Trypanosoma brucei 72 hour study
# Assay type: functional, organism-based
# Parameters: scale not given: in the data most compounds retested in dose-response had high values
smiles,measurement,setting,value
Cn1cc(CN2CCc3onc(C(=O)N4CCCC4)c3C2)cn1.O=C(O)C(F)(F)F,Percent Effect,"30.3 µM, […]",-19.54%
O=C(c1cscn1)N1C[C@H]2CCC[C@@]2(COCc2ccccn2)C1,Percent Effect,"30.3 µM, […]",-7.729%
Cc1ccc(CNC(CN2CCN(C)CC2)c2ccccc2)cc1 (stereo not given),Percent Effect,"30 µM, 30.03 µM",0.9317%
Cc1cccc(CNC(CN2CCN(C)CC2)c2ccccc2)c1 (stereo not given),Percent Effect,"30 µM, 30.03 µM",38.01%
Cc1ccc(CNC(CN2CCN(C)CC2)c2ccccc2)cc1C (stereo not given),Percent Effect,"30 µM, 30.03 µM",57.4%
CN1CCN(CC(NCc2cccc(O)c2)c2ccccc2)CC1 (stereo not given),Percent Effect,"30 µM, 30.03 µM",100.4%
COc1cccc(CNC(CN2CCN(C)CC2)c2ccccc2)c1 (stereo not given),Percent Effect,"30 µM, 30.03 µM",-23.58%
CN1CCN(CC(NCc2ccc(F)c(F)c2)c2ccccc2)CC1 (stereo not given),Percent Effect,"30 µM, 30.03 µM",-11.08%
Cc1noc(C)c1CNCC1Cn2nncc2CO1.O=C(O)C(F)(F)F (stereo not given),Percent Effect,"30.3 µM, […]",-105.3%
COCC1CN(C(=O)CS(C)(=O)=O)Cc2ncn(CC3CC3)c21 (stereo not given),Percent Effect,"30.3 µM, […]",-30.37%
C1CCN(CCO[C@@H]2CC[C@H]3[C@H]2OCCN3CC2CCOCC2)C1.O=C(O)C(F)(F)F.O=C(O)C(F)(F)F,Percent Effect,"30 µM, 30.03 µM",-27.36%
Cc1ncsc1-c1nnc(C2CCN(Cc3ccccc3F)CC2)o1,Percent Effect,"30.3 µM, […]",-22.5%
CNCc1ccc([C@@H]2CN(C(C)=O)C[C@H]2C(=O)N(C)C)cc1.Cl,Percent Effect,"30.3 µM, […]",-5.387%
CN(C)CCN1CCC2(CCN(C(=O)c3ccncc3)CC2)C1=O.O=C(O)C(F)(F)F.O=C(O)C(F)(F)F,Percent Effect,"30.3 µM, […]",-21.17%
CN1CCOCC12CCN(Cc1ccoc1)CC2.O=C(O)C(F)(F)F.O=C(O)C(F)(F)F,Percent Effect,"30.3 µM, […]",-44.43%
COc1ncc(-c2c(C#N)c(N)nc3c2CCc2[nH]ccc2-3)cn1,Percent Effect,"30.3 µM, […]",-6.46%
Cc1n[nH]c(C)c1-c1c(C#N)c(N)nc2c1CCc1[nH]ccc1-2,Percent Effect,"30.3 µM, […]",52.57%
Cn1cc(-c2c(C#N)c(N)nc3c2CCc2[nH]ccc2-3)cn1,Percent Effect,"30.3 µM, […]",27.56%
CC(C)CN1C[C@H]2C[C@H](C(=O)N3CCCC3)[C@@H](C1)O2.O=C(O)C(F)(F)F,Percent Effect,"30.3 µM, […]",-50.57%
CCc1ccc(-c2ncc3c(n2)N(C)CCN(CCN(C)C)C3=O)cc1,Percent Effect,"30.3 µM, […]",100.5%
CN(C)CCN1CCN(C)c2nc(-c3ccccc3)ncc2C1=O,Percent Effect,"30.3 µM, […]",17.36%
COc1cccc(-c2ncc3c(n2)N(C)CCN(CCN(C)C)C3=O)c1,Percent Effect,"30.3 µM, […]",19.59%
Cl.O=C(O)[C@@H]1CCCN1c1nccc(Nc2ccccc2)n1,Percent Effect,"30.3 µM, […]",-31.15%
same,Percent Effect,"10 mM, 10 mM as filed; unlikely as a test dose",-16.56%
Cc1cc(F)ccc1-n1cc(O)c(C(=O)NCC2(O)CCC2)n1,Percent Effect,"30 µM, 30.03 µM",-18.18%
O=C(Cn1nnn(-c2cccs2)c1=O)N(CC1CCOC1)C1CC1 (stereo not given),Percent Effect,"30 µM, 30.03 µM",-28.27%
O=C(Cn1nnn(-c2cccs2)c1=O)NCC1CCOC1 (stereo not given),Percent Effect,"30 µM, 30.03 µM",53.07%
CCN(CC1CCOC1)C(=O)Cn1nnn(-c2cccs2)c1=O (stereo not given),Percent Effect,"30 µM, 30.03 µM",-61.65%
CC(Cn1cccn1)NCc1csc(COc2ccccc2)n1 (stereo not given),Percent Effect,"30.3 µM, […]",63.51%
CC(Cn1cccn1)NCc1csc(COc2ccc(F)cc2)n1 (stereo not given),Percent Effect,"30.3 µM, […]",4.13%
CC(Cn1cccn1)NCc1csc(Cc2ccccc2)n1 (stereo not given),Percent Effect,"30.3 µM, […]",32.28%
c1ccc(-c2nc(CNCCn3cccn3)cs2)cc1,Percent Effect,"30 µM, 30.03 µM",-63.26%
c1ccc(OCc2nc(CNCCn3cccn3)cs2)cc1,Percent Effect,"30.3 µM, […]",-9.773%
c1ccc(Cc2nc(CNCCn3cccn3)cs2)cc1,Percent Effect,"30.3 µM, […]",100.2%
Cc1cnn(CCNCc2csc(COc3ccccc3)n2)c1,Percent Effect,"30.3 µM, […]",54.15%
Cc1cnn(CCCNCc2csc(COc3ccccc3)n2)c1,Percent Effect,"30.3 µM, […]",10.81%
Clc1ccc(Cc2nc(CNCCn3cccn3)cs2)cc1,Percent Effect,"30.3 µM, […]",19.22%
CCS(=O)(=O)N1C[C@H]2C[C@H](C(=O)N(C)C)[C@@H](C1)O2,Percent Effect,"30 µM, 30.03 µM",9.915%
O=C(NCC(=O)N1CCN(c2ccccc2)CC1)c1sccc1C1CC1,Percent Effect,"30 µM, 30.03 µM",8.848%
CCC(=O)N1CCN(CCn2cccn2)c2ncccc2C1.O=C(O)C(F)(F)F,Percent Effect,"30.3 µM, […]",-68.7%
N#Cc1ccc(C(=O)N2CC[C@H]3[C@H]2CCN3CC2CC2)cc1.O=C(O)C(F)(F)F,Percent Effect,"30.3 µM, […]",-8.518%
Cc1ccccc1-c1cncc(C2CCN(S(=O)(=O)N(C)C)CC2)n1,Percent Effect,"30.3 µM, […]",23.75%
CCC(=O)N1CCCN(Cc2cc(F)cc(Br)c2)CC1,Percent Effect,"30 µM, 30.03 µM",-27.39%
CN1C[C@H]2CC[C@@H]1CN(C(=O)COCc1nc3cc(F)ccc3[nH]1)C2,Percent Effect,"30 µM, 30.03 µM",-9.559%
CC(C)(C)n1ncc2c1CCCC2NCc1ccsc1 (stereo not given),Percent Effect,"30 µM, 30.03 µM",-15.69%
O=C(NCc1cnc2n1CCN(Cc1nccs1)CC2)C1CCC1.O=C(O)C(F)(F)F,Percent Effect,"30.3 µM, […]",-21.25%
COCC(=O)N1CCC2(CC1)CN(CC1CC1)c1ccc(F)cc12,Percent Effect,"30.3 µM, […]",19.77%
Cc1csc2c(N3CCC(NCCc4ccnn4C)CC3)ncnc12,Percent Effect,"30 µM, 30.03 µM",-26.9%
CCCc1cc(NCCCC2CCOC2)n2nccc2n1 (stereo not given),Percent Effect,"30.3 µM, […]",14.64%
Cn1ccnc1SCCNC1CCN(c2nc3ccccc3s2)CC1,Percent Effect,"30 µM, 30.03 µM",-14.43%
CCCc1cc(CNC2CCN(c3nc4ccccc4s3)CC2)on1,Percent Effect,"30 µM, 30.03 µM",-8.839%
Cc1n[nH]c(SCCNC2CCN(c3nc4ccccc4s3)CC2)n1,Percent Effect,"30 µM, 30.03 µM",-5.585%
Clc1ccc2nc(N3CCC(NCCCC4CCOC4)CC3)sc2c1 (stereo not given),Percent Effect,"30.3 µM, […]",69.37%
Cc1csc2c(N3CCC(NCCCC4CCOC4)CC3)ncnc12 (stereo not given),Percent Effect,"30 µM, 30.03 µM",-28.35%
CCc1nccn1CCNC1CCN(c2nc3ccc(Cl)cc3s2)CC1,Percent Effect,"30.3 µM, […]",100.4%
CCS(=O)(=O)CCNC1CCN(c2nc3ccc(Cl)cc3s2)CC1,Percent Effect,"30.3 µM, […]",67.3%
Cc1nc(NC(=O)c2c(-n3cnnn3)sc(C)c2C)sc1C,Percent Effect,"30 µM, 30.03 µM",-45.39%
O=C(O)C(F)(F)F.O=C(O)C(F)(F)F.c1cncc(OCc2noc3c2CN(Cc2ccco2)CC3)c1,Percent Effect,"30 µM, 30.03 µM",-42.06%
Cc1noc(C)c1CN1CCn2cc(CN3CCCCC3)nc2C1.O=C(O)C(F)(F)F,Percent Effect,"30.3 µM, […]",-9.044%
CCN1CCN(C(=O)c2cc(-c3cccn3C)n[nH]2)[C@H]2CS(=O)(=O)C[C@H]21,Percent Effect,"30 µM, 30.03 µM",-16.48%
CC(C)N1CC[C@H]2[C@H](C[C@@H](Cn3cncn3)N2c2nccs2)C1.O=C(O)C(F)(F)F.O=C(O)C(F)(F)F,Percent Effect,"30.3 µM, […]",-43.04%
COc1cccc(CN(Cc2ncc[nH]2)Cc2ccco2)c1.O=C(O)CC(O)(CC(=O)O)C(=O)O,Percent Effect,"30.3 µM, […]",-10.96%
Cc1ccc([C@]2(O)CC[C@H]3CN(Cc4cc(C)c(O)c(C)c4)C[C@H]32)nc1.O=C(O)CC(O)(CC(=O)O)C(=O)O,Percent Effect,"30.3 µM, […]",27.71%
Cc1ccc([C@]2(O)CC[C@H]3CN(Cc4ccc(Cl)cc4Cl)C[C@H]32)nc1,Percent Effect,"30.3 µM, […]",-1.046%
CSc1ccc(CN2C[C@@H]3CC[C@@](O)(c4ccc(C)cn4)[C@@H]3C2)cc1,Percent Effect,"30.3 µM, […]",79.51%
CN1CC2(CCCN(Cc3nnc(-c4ccccc4)o3)CC2)OC1=O (stereo not given),Percent Effect,"30 µM, 30.03 µM",-20.69%
CCN(CC)C(=O)c1nnn(Cc2ccccc2)c1OC,Percent Effect,"30 µM, 30.03 µM",61.55%
CCNC(=O)c1nnn(Cc2ccccc2)c1OC,Percent Effect,"30 µM, 30.03 µM",40.11%
COCCNC(=O)c1nnn(Cc2ccccc2)c1OC,Percent Effect,"30.3 µM, […]",3.67%
CCc1nnc(SC2CCCN(c3cccc(F)c3)C2=O)n1C (stereo not given),Percent Effect,"30 µM, 30.03 µM",-37.32%
CCOCC1CN(CCN(C)C)Cc2cnn(CC3CCCC3)c21.O=C(O)C(F)(F)F.O=C(O)C(F)(F)F (stereo not given),Percent Effect,"30 µM, 30.03 µM",-10.76%
Cc1ccc(C(=O)N2CC[C@@H](N(C)C)[C@@H]2Cc2cnn(C)c2)cn1.O=C(O)C(F)(F)F.O=C(O)C(F)(F)F,Percent Effect,"30.3 µM, […]",-478.3%
CC(=O)c1ccc(N2CCCC(CO)(CCOc3ccccc3)C2)nc1 (stereo not given),Percent Effect,"30 µM, 30.03 µM",71.93%
CC(=O)c1ccc(N2CCCC(CO)(Cc3ccccc3F)C2)nc1 (stereo not given),Percent Effect,"30 µM, 30.03 µM",-24.14%
CC(=O)c1ccc(N2CCCC(CO)(CCc3ccccc3)C2)nc1 (stereo not given),Percent Effect,"30 µM, 30.03 µM",50.39%
CC(=O)c1ccc(N2CCC(CO)(CCOc3ccccc3)CC2)nc1,Percent Effect,"30 µM, 30.03 µM",16.6%
N#Cc1ccc(N2CCCC(CO)(CCOc3ccccc3)C2)nc1 (stereo not given),Percent Effect,"30 µM, 30.03 µM",-38.44%
Nc1nccc(N2CCCC(CO)(CCOc3ccccc3)C2)n1 (stereo not given),Percent Effect,"30 µM, 30.03 µM",82.96%
N#Cc1cccc(N2CCCC(CO)(CCOc3ccccc3)C2)n1 (stereo not given),Percent Effect,"30 µM, 30.03 µM",-42.71%
CC(=O)c1ccc(N2CCCC(CO)(Cc3ccccc3C)C2)nc1 (stereo not given),Percent Effect,"30 µM, 30.03 µM",-6.304%
OCC1(CCOc2ccccc2)CCCN(c2ccc(Cl)cn2)C1 (stereo not given),Percent Effect,"30 µM, 30.03 µM",-34.7%
O=C(O)C(F)(F)F.O=C1CCCN1Cc1ncn2c1CN(C(=O)N1CCCC1)CCC2,Percent Effect,"30.3 µM, […]",-52.13%
Cc1occc1C(=O)N1CCC2(CCCN(c3ncc(F)cn3)C2)C1.O=C(O)C(F)(F)F (stereo not given),Percent Effect,"30.3 µM, […]",-25.24%
O=C(NCCCNc1ccc(C(F)(F)F)cn1)c1ccc2c(c1)OCO2,Percent Effect,10 µM,-42.23%
CC(C)c1nn(C)cc1CNCc1cccnc1N(C)C.Cl,Percent Effect,"30 µM, 30.03 µM",-46.74%
Cc1ccc(-c2cc(-c3c(C)nn(CCO)c3C)c(C#N)c(N)n2)cc1,Percent Effect,"30.3 µM, […]",33.48%
CCc1ccc(C(O)CN2CCN(c3cccc(OC)c3)CC2)cc1 (stereo not given),Percent Effect,"30 µM, 30.03 µM",-8.228%
CSCC[C@@H](CO)Nc1ccc(-c2nc(-c3ccccc3F)no2)cn1,Percent Effect,"30.3 µM, […]",-25.91%
c1nc(N2CCc3[nH]cnc3C2)c2cc[nH]c2n1,Percent Effect,"30 µM, 30.03 µM",75.2%
Cc1ncc2c(n1)CN(c1ncnc3[nH]ccc13)CC2,Percent Effect,"30 µM, 30.03 µM",-13.69%
Nc1ncc(CN2CCC(O)(c3ccccc3F)CC2)cn1,Percent Effect,"30.3 µM, […]",-5.013%
CSCC[C@@H](CO)Nc1ccc(-c2nc(-c3ccccc3C)no2)cn1,Percent Effect,"30.3 µM, […]",99.8%
CS(=O)(=O)c1ccc(-c2cnc(C3CCCN3)cn2)cc1.Cl (stereo not given),Percent Effect,"30.3 µM, […]",-27.05%
COc1cc(CCC(=O)N2CCC(c3cc4ncc(C)nc4[nH]3)C2)on1 (stereo not given),Percent Effect,"30.3 µM, […]",31.83%
CO[C@H]1CCN(c2nnc(C)s2)C[C@@H]1Cc1cccc(C)c1.O=C(O)C(F)(F)F,Percent Effect,"30.3 µM, […]",100.1%
